Screens (PubChem)
GalR3 antag: antagonists of human GalR3; O60755; HEK293 GalR3-CNG cAMP membrane potential fluorescence; galR3 body fused to GalR1 C-terminus; inhibition, % at 3 µM; hit rate 0.44% among 360,000; AID 651719;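 active = inhibition above the screen-wide average plus 3 SD, cut at about 13% in these data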;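 note: forskolin and galanin both at EC90 stimulate the cells; cAMP rise reported by CNG channel membrane potential dye signal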
Target sequence (O60755 1-299 limits assumed): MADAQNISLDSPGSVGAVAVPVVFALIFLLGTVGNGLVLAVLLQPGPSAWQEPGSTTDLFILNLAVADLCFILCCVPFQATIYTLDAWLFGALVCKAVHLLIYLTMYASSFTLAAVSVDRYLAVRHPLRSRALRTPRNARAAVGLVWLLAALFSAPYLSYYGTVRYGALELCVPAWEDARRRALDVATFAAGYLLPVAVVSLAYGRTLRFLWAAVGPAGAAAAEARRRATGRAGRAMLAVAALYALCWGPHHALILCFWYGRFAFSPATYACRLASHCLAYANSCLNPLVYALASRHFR
COUP-TFII inh: NR2F2 (human) inhibition, primary screen | inhibition, % at 8.6 µM | HEK293T NGFI-A luciferase reporter, luminescence | hit rate 0.7% among 370,000 | AID 686940 | P24468;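 active = inhibition above a per-plate cutoff, mean inhibition of test wells between control levels plus 3 SD, cut at about 38% in these data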;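 note: cells cotransfected with COUP-TFII expression vector driving the NGFI-A reporter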
SMARCA2 act: SMARCA2 function activation, primary screen; MG213 cells, MMTV-luciferase reporter, dexamethasone, overnight; activation, % at 9.1 µM; hit rate 1% among 370,000; AID 652017; in the data active = activation above about 7.8%
Gli-Sufu block: blocks Gli-Sufu signaling in a luciferase reporter; hit rate 0.74% among 340,000; Sufu-KO-LIGHT fibroblasts, Gli luciferase reporter luminescence; inhibition, % at 5 µM; AID 588413;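 active = inhibition above about 55%, limit read from the data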
H9c2 protect: myocardial damage modulation in H9c2 cells. H9c2 cardiomyocytes, H2O2 injury protection, ATPLite, 2 h. protection from H2O2 cell death, % at 20 µM. hit rate 0.63% among 360,000. AID 588492;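 active = compounds giving at least 50% protection of heart cells from peroxide-induced death in the single-dose screen, raw or plate-pattern-corrected value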
GAA850 FXN act: frataxin GAA850 promoter activation; HEK293 lucGAA850 FXN promoter luciferase reporter, 24 h; percent of 10 µM SAHA response; AID 540364; activation, % at 6 µM; hit rate 0.56% among 360,000;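 active = activation above the average of all compounds screened plus 3 SD, cutoff fixed separately per campaign, cut at about 7.5% in these data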
A number is an active result; - = inactive; . = no result shown. The list is not random: actives were taken first. Their share in the collection is about 3.4%.

SMILES	GalR3 antag	COUP-TFII inh	SMARCA2 act	Gli-Sufu block	H9c2 protect	GAA850 FXN act
COc1ccccc1Cc1c(-c2cccc(Br)c2)nc2ccc(Br)cn12	-	-	7.9	.	-	.
O=C(NCc1ccc(F)cc1)C(c1ccccc1)c1ccccc1	-	-	-	-	-	-
CCS(=O)(=O)c1ccc2oc(SCC(=O)NC3CCCC(C)C3C)nc2c1 (stereo not drawn)	-	-	-	-	-	-
CCCCOC(=O)C1=C(C)NC(=O)NC1c1cccc([N+](=O)[O-])c1 (stereo not drawn)	-	-	-	-	-	-
Cn1c(SCC(=O)Nc2ccc(C(=O)O)cc2)nnc1-c1ccccn1	.	-	-	.	.	.
O=C1/C(=C\c2cccnc2)CCc2ccccc21	-	-	-	-	-	-
COC(=O)Cc1csc(Nc2ccc(Cl)cc2)n1	-	-	-	-	-	-
O=Cc1cn(-c2ccccc2)nc1-c1cc2ccccc2oc1=O	-	-	-	-	-	-
CCOC(=O)C(C)Oc1ccc(C2NC(=O)NC(C)=C2C(C)=O)cc1Br (stereo not drawn)	-	-	-	-	55	-
COc1ccc(N2CCN(C(C)C(=O)N3CCc4ccccc43)CC2)cc1 (stereo not drawn)	-	-	-	-	-	-
Brc1ccc(CSc2nnc(SCc3ccccc3)s2)cc1	.	-	-	.	.	.
C=CCn1c(C)cc(C(=O)CN2C(=O)c3ccccc3S2(=O)=O)c1C	.	.	.	89	-	-
CNS(=O)(=O)c1cccc(C(=O)OCC(=O)Nc2ccc(-c3nc4ccc(C)cc4s3)cc2)c1	.	.	.	-	-	-
COc1cc2cc(CCOC(=O)c3ccco3)oc(=O)c2cc1OC	-	-	-	-	-	-
Cc1ccc(/C=N/NC(=O)c2n[nH]c3c2CCCC3)cc1	-	-	-	-	-	-
O=c1[nH]c2cc(O)ccc2c2ccccc12	-	-	-	.	57	-
FC(F)(F)c1cc(Cl)c2nc(-c3ccco3)c(Cc3ccccc3C(F)(F)F)n2c1	21	-	-	.	.	.
CCOC(=O)C1=C[C@@H](C(C)(C)C)N(S(=O)(=O)c2ccc(C)cc2)[C@H]1c1ccc(OC)cc1	-	-	-	.	-	.
CCOc1cc(/C=C/c2ccc3cccc([N+](=O)[O-])c3n2)ccc1OCC(=O)N(C)C	-	-	-	-	57	-
COc1ccc(-c2oc3c(OC)c(OC)c(OC)c(O)c3c(=O)c2OC)cc1OC	-	-	-	-	72	-
CC(=O)c1cccc(S(=O)(=O)Nc2ccccc2N2CCOCC2)c1	-	-	-	-	-	-
O=C(N/N=C/c1cn(-c2ccccc2)nc1-c1cccnc1)c1cccnc1	-	-	-	-	51.5	-
O=C(COC(=O)c1c2c(nc3ccccc13)/C(=C/c1cccc([N+](=O)[O-])c1)CCC2)NC1CCS(=O)(=O)C1 (stereo not drawn)	-	-	-	-	58.8	-
COc1ccc(-c2nn(-c3ccccc3)cc2C(=O)Nc2nccs2)cc1	-	-	-	-	59	-
CCOc1ccc2[nH]cc(-c3csc(N)n3)c2c1	-	-	-	-	-	-
SMILES	GalR3 antag	COUP-TFII inh	SMARCA2 act	Gli-Sufu block	H9c2 protect	GAA850 FXN act
Cc1ccc(-c2csc(N3CCC[C@@H]3C(=O)NCCn3c(-c4ccncc4)nc4ccccc43)n2)cc1	-	-	-	-	69	-
C/C(=N/NC(=O)c1ccoc1C)c1cccc(NC(=O)C(F)(F)F)c1	-	-	-	-	-	.
COc1cc(/C=C/C(=O)NC(=O)c2ccccc2O)ccc1O	-	-	-	-	-	-
COc1cccc(-c2nnc(NC(=O)c3ccc(Cl)s3)o2)c1	-	-	-	-	58	-
CCOc1nc(Nc2ccccc2F)nc(OCC)n1	-	-	-	-	-	-
CC1=NN(C(C#N)c2ccccc2C)C(C)(C)C1 (stereo not drawn)	-	-	-	-	-	-
Cc1[nH]n(-c2ccccc2)c(=O)c1/C=N/NC(=O)COc1ccccc1[N+](=O)[O-]	-	-	-	-	61.8	-
Nc1cc2[nH]c(=O)c3ccccc3c2cc1Br	-	-	-	-	62	-
Clc1ccc(CSc2nnc(-c3ccccn3)n2Cc2cccs2)cc1Cl	-	-	-	.	-	-
COc1ccccc1C(=O)NCC(=O)N/N=C/c1cc(Br)ccc1OC(=O)/C=C\c1ccco1	-	-	-	-	88	-
COc1ccc(CN2CCN(Cc3ccc(CO)o3)CC2CCO)cc1C (stereo not drawn)	-	-	-	-	-	-
